Measured values from PubChem BioAssay AID651629 (Sanford-Burnham Center for Chemical Genomics, 2012).
This is one part of the list. Active and inactive are the calls of the source.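 How the source made its calls: active means mean inhibition across replicates of 40% or more; inactive means mean inhibition below 40%.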

Assay: TAG lipid buildup inhibition in H9c2 – cell-based, single concentration, Nile Red fluorescence, confirmation (AID 651629);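 further: plate controls were DMSO only wells for no effect and Triacsin C treated wells for full effect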
Conditions: H9c2 lipid accumulation, at 12.5 µM, hits give high values, cells loaded with 200 µM oleic acid

inhibition, active:
CN(C)C(=S)N=c1ssc(=S)n1Cc1ccco1 62.1%
CCOCCC(=O)Nc1ccc2c(c1)c(=O)n(C)n2-c1ccc2ccccc2c1 47.5%
C/C(=N\Nc1ccc(Cl)nn1)c1ccccc1O 66.4%
CC1(c2ccccc2)CC(C)(C)N(C(=O)c2cc([N+](=O)[O-])cc([N+](=O)[O-])c2)c2ccccc21 (stereo not given) 62.2%
C=CCC[C@@H](Cc1ccc(F)cc1)C(=O)OC[C@H](Cc1c[nH]c2ccccc12)NC(=O)[C@@H](CC=C)CC(=O)N(CCO)Cc1ccccc1 80%
COc1ccccc1C1C2=C(COC2=O)Nc2cc3c(cc21)OCO3 (stereo not given) 61.4%
CCN(CC)CCC(c1ccc2c(c1)OCO2)c1c(OC)cc(OC)c2c(-c3ccccc3)cc(=O)oc12 (stereo not given) 47.8%
Cc1ccc(Sc2cc(N3CCOCC3)nc(-c3ccccc3)n2)cc1 62.5%
Cc1ccccc1NC(=O)CSc1nc2ccc(Nc3nc(N4CCOCC4)nc(N4CCOCC4)n3)cc2s1 77.3%
COc1cc(/C=C2\Oc3ccc(C#Cc4ccc(O)cc4)cc3C2=O)cc(OC)c1 103%
COc1ccc(-c2cc(NC=O)c3ncc(-c4cc(OC)c(OC)c(OC)c4)n3c2)c(OC)c1 79.3%
CC(=O)c1cccc(-c2ccc(CN3C(CC(C)C)C(=O)N(Cc4cn(CC5CCCCC5)nn4)CCS3(=O)=O)cc2)c1 (stereo not given) 47%
COc1ccc(/C=C2/CCCc3ccccc3C2=O)cc1 54.5%
COc1ccc(CC(=O)Nc2ccc(-c3nnc(-c4ccc(C)cc4)o3)cc2)cc1 57.6%
COC(=O)Nc1nc2ccc(Sc3ccccc3)cc2[nH]1 66.1%
C=CCn1c(SCc2c(C)noc2C)nc2sc3c(c2c1=O)CCC(C)C3 (stereo not given) 49.4%
Oc1cccc2cc(-c3ccncc3)cnc12 71.1%

inhibition, inactive:
COC(=O)c1ccc(-c2c(-c3ccccc3)ncc3cc(OC)c(OC)cc23)cc1 13.2%
COC(C[C@H](O)CC(=O)COCc1ccccc1)OC -3.23%
CN(C)CC(O)COc1ccc(C(C)(C)c2ccc(OCC(O)CN(C)C)cc2)cc1 (stereo not given) 20.9%
O=C(Nc1ccccc1)Oc1cccc2cccnc12 -3.58%
Cc1ccc(-c2nc3ccccc3[nH]2)cc1NC(=O)c1sc2ccccc2c1Cl 35.7%
CC(C)C(=O)N1CCC2(CC1)Oc1ccc(F)cc1C(=O)C21CC(c2ccccc2)=NO1 (stereo not given) -2.17%
C=CCNC(=S)N/N=C/c1ccc(C)s1 24.3%
CN(/N=C/c1ccccc1)C(=S)c1ccccc1 12.5%
